About 5,800 (36%) of roughly 16,000 compounds were called active. Inconclusive results (about 23%) are left out. The call rests on the fitted dose curve; in most records, active means well fitted curve in the direction sought with a large enough effect; inconclusive means small, poorly fitted or top-dose-only effect, or effect the other way; inactive means no such curve, though single readings can be large or run the other way. Some of the results follow.
On the % scale 0 is the no-effect control and ±100 the full control effect.

This test deals with Cytochrome P450 2C19 (Homo sapiens) (UniProt P33261). Description: Cytochrome panel assay with activity outcomes. The following applies: recombinant CYP, pro-luciferin dealkylation, luminescence, p450-cyp2c19; series mostly up to 57.1 µM.
Sequence of Cytochrome P450 2C19 (Homo sapiens) (P33261 whole entry, looked up): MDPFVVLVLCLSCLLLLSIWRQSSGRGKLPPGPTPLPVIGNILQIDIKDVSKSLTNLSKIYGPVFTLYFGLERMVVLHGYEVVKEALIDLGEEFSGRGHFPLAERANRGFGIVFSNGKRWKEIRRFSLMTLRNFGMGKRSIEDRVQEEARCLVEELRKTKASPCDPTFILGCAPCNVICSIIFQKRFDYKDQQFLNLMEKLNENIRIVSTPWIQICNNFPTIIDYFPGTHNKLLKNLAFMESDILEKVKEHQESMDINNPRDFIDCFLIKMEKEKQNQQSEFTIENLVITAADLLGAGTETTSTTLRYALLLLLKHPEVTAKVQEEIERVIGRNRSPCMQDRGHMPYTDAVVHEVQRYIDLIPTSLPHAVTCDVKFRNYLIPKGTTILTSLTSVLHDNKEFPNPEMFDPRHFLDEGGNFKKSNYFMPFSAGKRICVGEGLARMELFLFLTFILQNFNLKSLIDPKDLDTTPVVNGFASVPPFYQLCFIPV
For the compound `CCOC(=O)N/N=C1/C[C@@H](O)[C@@H](O)[C@@H]2[C@@H]3C(=O)N(C(C)(C)C)C(=O)[C@H]3CC[C@H]12`, the activity, negative = inhibition was 1.59% [at 11.4 µM] (inactive). For the compound `CN(C)/C(CN1CCN(C=O)CC1)=C1\N=C(c2ccccc2)OC1=O`, the AC50 (as a rule, the concentration at which the activity in the assay is half-maximal) is “inactive”. On to `COc1ccc(NC(=O)CCNS(=O)(=O)c2ccc3c(c2)c(=O)n(C)c(=O)n3C)cc1`, for which the AC50 entry was “inactive”. For the compound `CN(Cc1ccco1)c1nc(-c2ccc3c(c2)OCO3)nc2ccccc12`, the AC50 is 7.94 µM (active). For `Cc1ccccc1-n1ncc2c(SCC(=O)N3c4ccccc4CC3C)ncnc21` (centres undefined), the concentration at half-maximal activity (AC50) is 7.08 µM (active). Regarding `NNC(=O)CCc1ccc2ccc3ccccc3c2c1`, the half-maximal activity concentration (AC50) is 0.251 µM (active). Regarding `O=c1cc(CF)[nH]c(=S)[nH]1`, the activity, negative = inhibition is 16.1% [at 11.4 µM] (inactive).

For the compound `Cc1ccc(S(=O)(=O)CC(O)CN2CCCC2=O)cc1` (centres undefined), the AC50 is 10 µM (active). Regarding `c1csc(CNc2ncncc2-c2ccc3c(c2)OCO3)c1`, the concentration at half-maximal activity (AC50) is 0.794 µM (active).

On to `CCCC[C@@H]1CN2[C@H](c3ccc(Br)cc3)[C@@H](C)CC[C@H]2C(=O)O1`, for which the activity, negative = inhibition was -43.3% [at 11.4 µM] (inactive). As for `Cc1cccc(N2CCN(CC(=O)Nc3ccc(-n4cnnn4)cc3)CC2)c1C`, the AC50 entry was “inactive”. For `O=S(=O)(c1cccc2c(Cl)cccc12)N1CCCNCC1`, the AC50 result was “inactive”. On the same count and under the same terms, with `Cc1cccc(C)c1NC(=O)C(NC=O)c1ccccc1Cl` (centres undefined) the figure was 7.94 µM (active). On to `Nc1nc2c(nc(Br)n2[C@@H]2O[C@H]3COP(=O)(O)O[C@H]3[C@@H]2O)c(=O)[nH]1`, for which the AC50 entry is “inactive”. Same read-out and setting: with `CN1CCN(C2=Nc3ccccc3Oc3ccc(Cl)cc32)CC1` the entry was “inactive”; with `O=S(=O)(Nc1ccc2oc(-c3ccccc3)nc2c1)c1ccccc1`, 0.631 µM (active); with `COc1ccccc1-c1nccc(NCc2ccccc2)n1`, 7.94 µM (active). For the compound `COc1ccc(-n2c(=O)c(-c3ccc(F)c(F)c3)nc3cncnc32)cc1`, the AC50 entry is “inactive”. As to `Cc1cc(NC(=O)C2=C(O)c3ccccc3S(=O)(=O)N2C)no1`, the activity, negative = inhibition is -6.42% [at 25.6 µM] (inactive). Take `Nc1nc2n[nH]nc2c(=O)[nH]1`: the activity, negative = inhibition was 32.2% [at 25.6 µM] (inactive).

Regarding `CC(Sc1ccc2c(c1)OCCO2)C(=O)Nc1ncc(Cl)cc1Cl` (centres undefined), the AC50 was 2.82 µM (active).

With `Cc1noc2ncnc(Oc3ccc4ccccc4c3)c12`, the AC50 is 7.08 µM (active). On the same count and under the same terms, with `O=S(=O)(c1ccccc1)N1CCC2(CCCN(c3cccc(-c4ccccc4)c3)C2)CC1` the entry was “inactive”; with `NCCSSCCN`, “inactive”. As for `Cn1cccc1C(=O)N1CCC2(CCCN(Cc3ccccc3)C2)CC1`, the AC50 entry was “inactive”. As for `N[C@@H](CO)C(=O)O`, the AC50 result was “inactive”.

Take `COCCNC(=O)c1onc(CSc2cccc(Cl)c2)c1C(=O)O`: the AC50 result was “inactive”.

On to `COc1cccc(-c2cc(NCc3ccccc3OC)ncn2)c1`, for which the AC50 is 7.94 µM (active).

As to `CC1=N[C@@](C)(COC(=O)[C@]2(C)N[C@](C)(CO)CO2)COC1=O`, the activity, negative = inhibition is 40.4% [at 11.4 µM] (inactive). Take `COc1cc2nc(N(C)CCCNC(=O)[C@@H]3CCCO3)nc(N)c2cc1OC`: the AC50 result is “inactive”.

For `CN1CCc2ccccc2[C@@H]1Cc1ccccc1NC(=O)c1sc2ccccc2c1Cl`, the AC50 is 2.51 µM (active). Consider `Cn1cc(-c2nc3cncnc3n(Cc3ccccc3Cl)c2=O)c2ccccc21`, for which the AC50 entry was “inactive”. On to `CN(C)CCn1c(CO)nc2c1c(=O)n(C)c(=O)n2C`, for which the activity, negative = inhibition is 29.8% [at 11.4 µM] (inactive). For `COc1ccc2[nH]cc(CCNc3nc(-c4ccccc4OC)nc4ccccc34)c2c1`, the AC50 is 5.01 µM (active).

For `CCOC(=O)C(C)Sc1ncc(OC)c(Sc2ccc(Cl)cc2)n1` (centres undefined), the concentration at half-maximal activity (AC50) was 3.55 µM (active). For the compound `Cc1cc(C)cc(N(C(=O)Cc2cccs2)C(C(=O)NC2CCCCC2)c2ccccn2)c1` (centres undefined), the AC50 was 15.8 µM (active). Take `CCCn1c(CC)nc([N+](=O)[O-])c1S(=O)(=O)c1ccccc1`: the AC50 was 14.1 µM (active). As for `Cn1nc(C(F)(F)F)c(/C=N/OC(=O)c2ccccc2Cl)c1SCc1ccc(Cl)cc1`, the AC50 is 0.355 µM (active).

Consider `COC(=O)C1=C(C)NC(C)=C(C(=O)OCCSc2ccccc2)[C@@H]1C`, for which the AC50 is 0.2 µM (active). For the compound `COc1ccc2c(c1OC)C(=O)N(C(C)C(=O)O)C2=O` (centres undefined), the AC50 entry was “inactive”.

With `CCNc1ncc2nc(-c3ccc(OC)cc3)c(=O)n(CCOC)c2n1`, the AC50 entry was “inactive”. For `CN(C)CCCN1c2ccccc2Sc2cnccc21`, the activity, negative = inhibition was 34.5% [at 11.4 µM] (inactive).

With `COc1ccc(OC)c(C(=O)CN2C(=O)NC(C)(c3ccccc3)C2=O)c1` (centres undefined), the AC50 was 0.224 µM (active). For `CO[C@]1(NC(=O)[C@H](C(=O)O)c2ccc(O)cc2)C(=O)N2C(C(=O)O)=C(CSc3nnnn3C)CO[C@H]21`, the AC50 result is “inactive”.

As to `Cc1ccc(S(=O)(=O)NC(=O)c2cccn2C)cc1`, the AC50 entry was “inactive”.

In the case of `CC(C)c1ccc(NC(=O)N(CCc2nc3ccccc3[nH]2)C2CCCC2)cc1`, the AC50 was 7.08 µM (active). Take `CCOc1cccc(/C(O)=C2/C(=O)C(=O)N(Cc3ccco3)C2c2ccncc2)c1` (centres undefined): the half-maximal activity concentration (AC50) was 10 µM (active). Regarding `CN(C)c1cc[n+](CC(=O)Nc2cc(C(F)(F)F)ccc2Cl)cc1`, the AC50 entry is “inactive”. With `CCCCCn1c(CN2CCN(c3cc(Cl)ccc3C)CC2)nc2c1c(=O)[nH]c(=O)n2C`, the AC50 is 3.55 µM (active). For `Cc1cccc(CNc2ncncc2-c2cccnc2)c1`, the AC50 is 10 µM (active). As for `Cc1cc(C)nc(SCc2nnc(SCC(N)=O)n2Cc2ccco2)n1`, the AC50 result is “inactive”. Turning to `O=C(Nc1ccc2ccccc2c1)[C@H]1C[C@@H]1[C@H](NP(=O)(c1ccccc1)c1ccccc1)c1ccccc1`, the AC50 is 3.16 µM (active). For the compound `CCCCOC(=O)c1ccc(NC(=S)NC(=O)c2c(Cl)cnn2C)cc1`, the AC50 was 15.8 µM (active). Same read-out and setting: to `O=C(O)c1ccccc1C(=O)NNc1ccc(F)cc1` belongs “inactive”; to `CC(=O)Nc1ccc(NC(=O)CSc2ncnn2-c2ccccc2)cc1`, 25.1 µM (active); to `COc1ccc(-n2c(=O)c(-c3ccc(Cl)cc3)nc3cncnc32)cc1`, “inactive”. Consider `COc1ccccc1N1CCN(c2nc(-c3ccccc3)cc(C(F)(F)F)n2)CC1`, for which the AC50 is 1 µM (active). With `O=C(N/N=C/C1CCCCC1)c1ccccn1`, the AC50 entry was “inactive”. Turning to `COc1ccc(CCn2c(C)cc(C(=O)CSc3nc(N)cc(=O)[nH]3)c2C)cc1`, the AC50 was 3.55 µM (active). In the case of `O=C1C2=C(Nc3cc([N+](=O)[O-])ccc3N2)O[C@@H]1c1ccc([C@H]2OC3=C(Nc4ccc([N+](=O)[O-])cc4N3)C2=O)cc1`, the activity, negative = inhibition was -18.1% [at 11.4 µM] (inactive). Regarding `O=S(=O)(Cc1cc(Oc2ccccc2)nc(-c2ccccc2)n1)c1ccccc1`, the AC50 was 1.26 µM (active). Turning to `O=C(NC(=S)Nc1cccc(Cl)c1N1CCCC1)c1ccc(-c2cccc([N+](=O)[O-])c2)o1`, the AC50 result was “inactive”.

For `CCCCNC(=S)NNC(=O)c1sccc1C`, the AC50 was 0.794 µM (active).

In the case of `O=C1C(C2=NC(C(=O)O)C3C(=O)N(c4ccc(Cl)cc4)C(=O)C23)=C(O)c2ccccc21` (centres undefined), the AC50 entry is “inactive”.

The record behind these values is PubChem BioAssay AID1851 (National Center for Advancing Translational Sciences (NCATS), 2009).
